Hits are enriched below; roughly 21% of the tested compounds scored in any of these assays.
Pf growth 96h: P. falciparum growth inhibition at 96 hours; P. falciparum luciferase reporter growth, 96 h; Potency, µM (highest dose often 28.7 µM), for the others: at the top dose activity change, negative = inhibition, hits mostly inhibitors; actives 6.9% (n = 320,000); AID 504834; active = well fitted inhibition curve with a large enough effect; inconclusive = small, poorly fitted or top-dose-only effect, or another doubt; inactive = no such curve, though single readings can be large or run the other way; note: potency is the fitted concentration of half-maximal effect; % is set by controls: 0 for no effect and ±100 for the full control effect
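Infected RBCs, 2% Hct / 0.05% parasitemia final; luciferase-reporter P. falciparum; cpd 96 h, 37 C, 5% CO2; luciferase detection reagent; luminescence.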
Pf growth 48h: inhibits P. falciparum growth in the first generation, 48 h. P. falciparum luciferase growth in erythrocytes, 48 h. Potency, µM (top dose mostly 28.7 µM), for the others: at the top dose activity change, negative = inhibition, hits mostly inhibitors. actives 5.9% (n = 310,000); active = well fitted inhibition curve with a large enough effect; inconclusive = small, poorly fitted or top-dose-only effect, or another doubt; inactive = no such curve, though single readings can be large or run the other way; note: potency is the fitted concentration of half-maximal effect; % is set by controls: 0 for no effect and ±100 for the full control effect
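Luciferase-expressing parasites in RBCs, 2% Hct / 0.1% parasitemia final; RPMI 1640 + 0.5% Albumax; 37 C, 5% CO2, one generation; luminescence read-out, lower signal = inhibition.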
Shiga inhibitor: Shiga toxin inhibition. actives 9.2% (n = 290,000). inhibition, % at 38.7 µM. Vero cells, Shiga toxin protein synthesis inhibition reporter. AID 2315; in the data active = inhibition mostly above about 28%, no sharp cut-off; inactive = mostly below about 43%; note: 0% is about no effect
Cycloheximide cs: counter-screen for Shiga toxin inhibitors: cycloheximide protein synthesis inhibition. cell reporter, cycloheximide protein synthesis inhibition counterscreen. max response, %. actives 12% (n = 300,000); in the data active = max response mostly above about 13%, no sharp cut-off; inactive = mostly below about 14%; note: read at 38.3 µM for the half of the compounds with a filed dose; 0% is about no effect
SARS PLP yeast: SARS-CoV PLP inhibition in yeast | S. cerevisiae expressing SARS-CoV PLpro, growth rescue | Potency, µM (series often up to 32.9 µM), for inactives: at the highest dose activity, positive = growth rescue, most hits filed as activators | actives 0.19% (n = 330,000) | AID 485353; note: potency is the fitted concentration of half-maximal effect; 0% is about no effect; nearly all actives have a fitted effect of over 55% in size
NS1 inh: influenza NS1 inhibition; Potency, µM (titrated, usually from 46.1 µM), inactives show at the top dose activity, positive = more growth; actives 0.4% (n = 270,000); AID 2326; note: potency is the fitted concentration of half-maximal effect; actives are rising curves; nearly all actives have a fitted effect of over 50% in size
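S. cerevisiae expressing influenza A NS1, grown in glucose, washed, then diluted 1:100 into pH 6.0 -URA galactose medium with 23 nl compound. Growth recovery read as OD600; NS1-free strain serves as control.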
* = called active by the depositor; i = inactive; ? = inconclusive; nt = not tested or not shown; + = active, no number; [ ] = another dose, or the depositor's remark. Unless noted, calls come from the whole dose curve.

SMILES	Pf growth 96h	Pf growth 48h	Shiga inhibitor	Cycloheximide cs	SARS PLP yeast	NS1 inh
CCN(CC)C(=O)CC(c1ccc(F)cc1)c1ccc(OC)cc1 (stereo not given)	?	-10%	-4	0	13%	6%
Cc1ccc(NC(=O)COC(=O)C2=COCCO2)c([N+](=O)[O-])c1	-2%	21%	38	26*	-1%	-3%
C=CCNC(=O)/C(C#N)=C\c1cc(Cl)c(O)c(OCC)c1	?	-4%	9	-2	1%	-8%
Cc1ccc(Cc2nc(-c3ccccn3)no2)cc1	i	403%	69*	41*	-4%	-3%
CCCc1nc2ccccc2c(=O)n1/N=C/c1ccc(O)cc1O	?	0%	-10	6	14%	-38%
N/C(Cc1ccc(Cl)cc1Cl)=N\OC(=O)c1cccs1	2%	47%	52*	11	-23%	-39%
O=C(c1cc([N+](=O)[O-])ccc1N1CCOCC1)N1CCN(c2ccc([N+](=O)[O-])cc2)CC1	9.3µM*	?	nt	nt	2%	nt
COc1ccc(NC(=O)c2ccc(COc3ccccc3)o2)cc1	83%	34%	24	21*	-4%	-12%
CN(C)/C=C1/N=C(c2ccccc2)OC1=O	nt	38%	13	11	1%	2%
c1ccc2oc(-c3ccc4nc[nH]c4c3)nc2c1	-25%	238%	75*	39*	-32%	-14%
Cc1ccnc(N2CCCC(C(=O)NCc3cccs3)C2)n1 (stereo not given)	9.3µM*	-9%	-6	-1	6%	7%[9.22 µM]
COc1ccc(C2=NN(C(=O)CCC(=O)O)C(c3ccc(F)cc3)C2)cc1 (stereo not given)	15µM*	-25%	2	7	2%	20%
COc1ccc(C2/C(=C(/O)c3ccc4c(c3)CC(C)O4)C(=O)C(=O)N2CCN2CCOCC2)cc1 (stereo not given)	22%	1%	-17	-2	-3%	-32%
COc1ccc([C@H]2CC(=O)c3c(O)cc(O)cc3O2)cc1O	46%	2%	57	23*	0%	2%
CC(=O)NC1C(Oc2ccccc2C)OC2COC(c3ccco3)OC2C1O (stereo not given)	17%	-1%	-14	-3	20%	?
Cc1nc2c(C)cccc2c2c1CCS2	17%	11%	-6	1	-1%	-2%
CCCNCC1C(Oc2ccc(Cl)cc2)C(=O)N1c1ccccc1C (stereo not given)	7%	10µM*	-15	-1	-8%	-16%
COc1cccc(-c2nnc(SCC(=O)OC(C)C)n2Cc2ccco2)c1	7.4µM*	-3%	-15	-5	1%	-45%
Cc1c(C(=O)N2CCOCC2)sc(NC(=O)c2ccccc2F)c1C#N	?	21%	-9	2	0%	-24%
O=S(=O)(O)c1ccc(N=Nc2ccc3c(S(=O)(=O)O)cccc3c2O)c2ccccc12	nt	nt	nt	nt	nt	3%
C(=N\n1c2ccccc2c2ccccc21)/c1ccccc1	-6%	45%	-5	1	-1%	4%
CCOC(=O)CN(C(=O)CSc1nnc(COc2ccc(OC)cc2)n1CC)c1ccccc1	6.6µM*	8.3µM*	-5	2	0%	-33%
CCOc1ccc(NC(=O)CSc2cn[nH]n2)cc1	19%	16%	nt	nt	-4%	nt
COc1cccc(C2c3[nH]c4ccccc4c3C[C@H]3C(=O)N(c4ccccc4C(=O)NCCCN4CCOCC4)C(=O)N23)c1 (stereo not given in full)	12µM*	15µM*	-4	-3	6%	-11%
COC(=O)c1ccc(CNC(=O)c2cc3ccccc3oc2=O)cc1	9%	0%	3	1	5%	-3%
SMILES	Pf growth 96h	Pf growth 48h	Shiga inhibitor	Cycloheximide cs	SARS PLP yeast	NS1 inh
Nc1nc(SCC(=O)c2cccs2)n[nH]1	?	1%	18	13	-1%	2%
Cc1ccn2c(c1)nc(=S)n2C(=O)c1ccco1	23%	149%	74*	39*	3%	19%
COc1cccc(-n2nnnc2SCC(=O)Nc2ccc(NC(C)=O)cc2)c1	30%	34%	14	-2	0%	7%
N#Cc1ccccc1Sc1ccccc1N	1%	-1%	-19	-2	-8%	-11%
Nc1c(C(=O)Nc2ccccc2F)sc2nc(-c3ccco3)ccc12	224%	110%	97*	47*	0%	12%
COc1ccc2c(c1)-c1nc(NC(=O)c3ccco3)sc1CC2	0%	154%	121*	49*	-74%	-4%
CC1CCCCC1NC(=O)CCCn1c(=S)[nH]c2ccsc2c1=O (stereo not given)	13%	24%	-2	9	0%	-1%
COc1ccc(-n2ncc3c(NCCCN4CCOCC4)ncnc32)cc1	-9%	134%	83*	41*	1%	-8%
CCOC(=O)N1CCN(C(=S)Nc2ccc3nc(N4CCN(CC)CC4)cc(C)c3c2)CC1	-2%	?	-8	-2	17%	-5%
CCOC(=O)C1(O)CC(C)=NN1C(=O)c1cccc(Cl)c1 (stereo not given)	-25%	-6%	5	4	23%	4%
CCOC(=O)c1c(C)[nH]c(C)c1S(=O)(=O)NCc1ccc(OCC)cc1	?	9%	0	16	3%	7%
Cc1cc(C)c(NS(=O)(=O)c2ccc(NC(=O)/C=C/C(=O)O)cc2)c(C)c1	-1%	?	16	6	5%	20%
Cc1ccc(C(=O)Nc2ccc(OCc3ccccc3)cc2)s1	?	?	97	18*	2%	6%
c1ccc2c(c1)ncn2CCCCOc1ccc2c(c1)CCC2	5.9µM*	nt	37	18*	-10%	-170%
O=C(COc1coc(CN2CCN(c3ccccc3)CC2)cc1=O)NC1CCCCC1	?	12µM*	nt	nt	8%	nt
Cc1nnc(SCC(=O)NC2CCCCC2)s1	196%	30%	34	20	-3%	nt
CSc1ccc(N2C(=O)NC3(CCCCC3)C2=O)cc1	19%	nt	26	18*	1%	-6%
O=C(c1cscn1)N1CCCC(N2CCN(c3ccc(F)cc3)CC2)C1 (stereo not given)	-14%	104%	10	1	3%	5%
O=C(O)CC(Cc1ccc(Cl)cc1)C(=O)NCc1ccccc1 (stereo not given)	?	13%	-11	-1	-12%	6%
O=C1COc2ccc(C(=O)CSc3nc4ccccc4c(=O)n3-c3ccc(Cl)c(Cl)c3)cc2N1	?	10µM*	22	4	1%	-2%
Cc1c(NC(=O)COC(=O)C2(c3ccc(F)cc3)CCCC2)c(=O)n(-c2ccccc2)n1C	4%	0%	-1	-3	1%	14%
CC(Sc1nc2ncc(Cl)cc2[nH]1)C(=O)Nc1ccc(C(N)=O)cc1 (stereo not given)	-25%	?	nt	nt	22%	nt
C=CCOc1cccc(/C=N/NC(=O)C(OC)c2ccccc2)c1 (stereo not given)	13µM*	-16%	nt	-2	-3%	-14%
CCN(CC)S(=O)(=O)c1ccc(NC(=O)c2cc(C(=O)OC)cc([N+](=O)[O-])c2)cc1	-20%	?	-18	-2	18%	2%
CCn1nc(C)c(CNC(=O)CC2C(=O)NCCN2CC(C)(C)C)c1C (stereo not given)	-4%	-6%	-6	-4	-1%	0%
CCCN(CCC)CCCNC(=S)Nc1ccc2nc(N3CCN(CC)CC3)cc(C)c2c1	-27%	4.1µM*	1	-4	2%	7%

Screens deposited in PubChem by National Center for Advancing Translational Sciences (NCATS).
